# Source: PubChem BioAssay AID463173 (ICCB-Longwood Screening Facility, Harvard Medical School, 2010)
# The whole screen tested about 52,000 compounds, of which about 1,700 (3.3%) were called active. The sample holds actives, similar compounds and a random draw of the others, so the mix is not that of the screen. A number with no mark means an inactive call. Rule as the data show it: active = survival mostly below about 52% (no sharp cut-off); inactive = mostly above about 56%.
# Tested on: Wild type
# Test: growth inhibition of S. aureus wild type versus tarO mutant, primary screen, teichoic acid synthesis inhibitors, RN4220, OD600 (AID 463173)
# Conditions: S. aureus RN4220 wild type/DeltatarO growth, OD600, 18 h, stronger effect = lower value, screened at 18.75 µg/mL (by protocol)
row,Compound,survival
1,CCOc1ccc(NC(=O)/C=C\C(=O)N(c2ccc(C(C)C)cc2)C(C(=O)NCc2ccco2)c2ccc(F)cc2)cc1 (configuration not stated),51%
2,O=C(O)CCNc1ccc(Cl)cn1,86%
3,Cc1ccccc1N1CC(c2nc3ccccc3n2CCC2CCCCC2)CC1=O (configuration not stated),12% (active)
4,Cc1ccc(N2CC(NC(=O)c3ccc(S(=O)(=O)N4CCOCC4)cc3)CC2=O)cc1 (configuration not stated),47%
5,CCCCC(=O)Oc1ccc2oc(-c3ccc(OC)cc3)cc(=O)c2c1,69%
6,COc1ccc(C)cc1NC(=O)C(=O)NCC1(c2ccccc2)CCCC1,94%
7,Cc1cccn2c(=O)c(/C=C(\C#N)c3nc4ccccc4s3)c(Oc3ccc(Br)cc3)nc12,129%
8,COc1ccc(N2CCN(C(=O)CSc3n[nH]c(-c4ccccc4)n3)CC2)cc1,72%
9,O=C(NCC1(c2ccccc2)CCCC1)C(=O)Nc1cccc(Br)c1,96%
10,Cc1ccccc1C(=O)NC1CCN(CC(=O)NC(C)(C)C)CC1,100%
11,COc1ccc(-n2c(=O)c3c(c4cc(OC)ccc4n3C)n(CC(=O)NCC3CCCO3)c2=O)cc1 (configuration not stated),83%
12,COc1cccc(-c2cc(C(F)(F)F)nc(NCCc3ccccc3)n2)c1,-7% (active)
13,COc1ccc(-c2cc3nccc(-c4cc(Cl)c(C)cc4O)n3n2)cc1,82%
14,CCN1CCN(c2cc(C)c3cc(NC(=O)c4cc(Cl)ccc4OC)ccc3n2)CC1,2% (active)
15,CCCn1c(=O)c2sccc2n2c(CCCC(=O)NCCOC)nnc12,97%
16,Cc1ccc(CNC(=O)C(C)n2ccc3cc(S(=O)(=O)N4CCCC4)ccc32)cc1 (configuration not stated),66%
17,FC(F)(F)c1cccc(Nc2nc3nonc3nc2Nc2ccc(Cl)cc2)c1,-3% (active)
18,O=C(Cc1ccccc1)Nc1sc2c(c1C(=O)Nc1cccc(Cl)c1)CCCCC2,91%
19,CN(Cc1ccccc1)S(=O)(=O)c1nnc(NC(=O)c2cccc(Cl)c2)s1,-1% (active)
20,COCCn1c(CNC(=O)c2cccc(N(C)C)c2)nc2cccnc21,65%
21,Cc1ccccc1OCCn1cc(C(=O)C2CCCCC2)c2ccccc21,124%
22,Cc1cc(NC(=O)c2oc3c(c2C)-c2[nH]ncc2CC3)ccc1Br,1% (active)

row,Compound,survival
1,CC(=O)c1cccc(-n2c(=O)c3c4c(sc3n(Cc3ccccc3Cl)c2=O)CN(C(C)=O)CC4)c1,88%
2,COc1ccc(-c2nc3ccccc3o2)cc1NC(=O)c1cc(Br)ccc1OC,66%
3,N=C1SCC(=O)N1c1ccc(Cl)cc1,124%
4,Cc1ccc(C(=O)NCC(c2ccco2)S(=O)(=O)c2ccc(Cl)cc2)cc1C (configuration not stated),14% (active)
5,Cc1ccc(C)c(N2CCN(C(=O)c3cc(S(=O)(=O)N4CCCCCC4)cn3C)CC2)c1,77%
6,COCCCNC(=O)C1CCN(c2nn3cc(-c4ccc(F)cc4)nc3s2)CC1,88%
7,COc1ccc(N(C(=O)COc2ccc(Br)cc2)S(=O)(=O)c2ccc(C)cc2)cc1,87%
8,CCN(c1cccc(C)c1)S(=O)(=O)c1cc(Br)cc2c1N(C(C)=O)C(C)C2 (configuration not stated),75%
9,O=C(c1cnc(N2CCCCC2)c2ccccc12)N1CCN(c2cccc(Cl)c2)CC1,68%
10,O=C(CN1c2ccccc2S(=O)(=O)c2ccccc21)Nc1ccccc1Cl,65%
11,CCOC(=O)CSc1nc2sc3c(c2c(=O)n1Cc1ccccc1)CC(C)CC3 (configuration not stated),68%
12,Cc1cc(-c2ccc(S(=O)(=O)N3CCN(c4ccc(Cl)cc4)CC3)s2)on1,136%
13,Cc1ccc(NC(=O)c2ccc(CN3CC(=O)N4CCCCC4C3=O)cc2)cc1C (configuration not stated),73%
14,CC1CCN(S(=O)(=O)c2ccc3c(c2)N(CC(=O)N2CCN(c4ccccc4)CC2)C(=O)CO3)CC1,87%
15,COc1cc(-c2nc(Cn3nnc(C(=O)Nc4cc(C)cc(C)c4)c3C)c(C)o2)cc(OC)c1OC,70%
16,O=C(c1ccco1)n1nc(-c2ccc(Cl)cc2)nc1NCc1ccccc1,74%
17,O=C(CN1C=NS(=O)(=O)c2ccc(C(F)(F)F)cc21)Nc1cccc(C(F)(F)F)c1,76%
18,CCn1c(CN2CCOCC2)nc2cc(NC(=O)c3ccc([N+](=O)[O-])cc3)ccc21,90%
19,Cc1ccc(-n2c(SCC(=O)O)nc3sc4c(c3c2=O)CCCC4)cc1,73%
20,O=S(=O)(NCc1nc2cccnc2n1Cc1ccccc1Cl)c1ccc(F)c(Cl)c1,76%
21,Cc1ccc(CNC(=O)c2cc3ccc4cccnc4c3[nH]2)cc1,0% (active)
22,CCOC(=O)c1ccccc1NC(=O)c1ccco1,121%

row,Compound,survival
1,COc1ccc(NC(=O)N(Cc2ccco2)C2CCN(C(C)=O)CC2)c(OC)c1,85%
2,Cc1ccnc(NCc2cccc3ccccc23)c1,115%
3,COCCn1c(C)nnc1SCC1CCCO1 (configuration not stated),127%
4,CCOC(=O)c1c(C)c(-c2ccccc2)n(CC(=O)Nc2ccc(OCC)cc2)c1C,82%
5,CCc1ccc2ncc3c(-c4ccc(C)cc4)nn(CC(=O)NCc4ccccc4)c3c2c1,65%
6,Cc1oc2ncnc(N3CCCCC3)c2c1C(=O)NCC1CCN(Cc2cccc(F)c2)CC1,-6% (active)
7,Cc1cccc(-c2nc(SCC(=O)Nc3cccc(C(F)(F)F)c3)n3[nH]c(=O)cc3n2)c1,-3% (active)
8,Cc1ccc(C(=O)Nc2ccccc2)cc1S(=O)(=O)Nc1ccccc1,70%
9,CCOc1ccc(Cn2c(=O)oc3ccccc32)cc1,114%
10,COc1cccc(CNC(=O)c2cc(S(=O)(=O)N3CCCCC3)cn2C)c1,-2% (active)
11,Cc1ccnc(NC(c2cc(C)ccc2O)c2ccc3cccnc3c2O)c1 (configuration not stated),3% (active)
12,CCOC(=O)c1cc(-c2ccccc2)nn1Cc1ccccc1,2% (active)
13,CN(C)C(=O)c1c(NC(=O)c2ccccc2F)sc2c1CCCC2,82%
14,Cc1nc2c(C(=O)N(C)Cc3ccccc3)c[nH]n2c(=O)c1Cc1ccc(Cl)cc1,94%
15,O=C(Nc1cccc(C(F)(F)F)c1)c1cc(-c2ccc(Cl)s2)nc2ccccc12,100%
16,Cc1ccc(Cl)cc1-n1ncc2c(NCc3ccc(F)cc3)ncnc21,73%
17,Cc1ccc(NC(=O)Nc2nc3c(s2)CCCCCC3)cc1C,69%
18,CC(C)(C)C1CCc2c(sc(NC(=O)c3ccccc3F)c2C(=O)NCc2ccco2)C1 (configuration not stated),70%
19,CCCOc1ccc(CN2C(=O)C(=O)c3cccc(C)c32)cc1,38%
20,CSc1cccc(NC(=O)N2CCN(c3cc(-c4noc(C)n4)ccc3C)CC2)c1,74%
21,CCOc1ccccc1N1CC(c2nc3ccccc3n2CCCCOc2cc(C)ccc2C)CC1=O (configuration not stated),43%
22,O=C(Nc1cccc2c1CCCC2)N1CCOc2ccc(Cl)cc21,83%

row,Compound,survival
1,COc1ccc(C2=CC(c3cccc(C)c3)n3nnnc3N2)cc1 (configuration not stated),71%
2,Cc1ccc(C(=O)N2CCN(c3ccccc3F)CC2)cc1NC(=O)c1nsc2ccccc12,87%
3,Cc1ccccc1OCCCn1c(CCNC(=O)C2CCCCC2)nc2ccccc21,65%
4,Cc1cc(C(F)F)n2ncc(C(=O)NCc3ccccc3)c2n1,108%
5,Cc1nn(-c2ccccc2)c2sc(C(=O)Nc3cccc(Cl)c3)cc12,5% (active)
6,COc1cc(NS(=O)(=O)c2cnc(N)nc2)cc(OC)c1,64%
7,Cc1ccc(CNC(=O)c2cc(-c3ccc(C)cc3)nc3n[nH]c(-c4cccc([N+](=O)[O-])c4)c23)cc1,74%
8,Cc1ccccc1CNC(=O)C1CCN(c2nn3cc(-c4ccc(F)cc4)nc3s2)CC1,66%
9,Cc1nccn1S(=O)(=O)c1c(C(C)C)cc(C(C)C)cc1C(C)C,119%
10,CN(C)c1ccc(C(CNS(=O)(=O)c2ccc(F)cc2)N2CCOCC2)cc1 (configuration not stated),83%
11,CN(C(=O)c1ccc2c(c1)N(Cc1cccc(Cl)c1)C(=O)c1ccccc1S2=O)C1CCCCC1 (configuration not stated),95%
12,CCC(C)NC(=O)c1cc2cc(S(=O)(=O)N3CCCCC3)ccc2n1C (configuration not stated),14% (active)
13,Cc1nn(CC(=O)NCc2cccc(F)c2)c(=O)c2c(C)n(-c3ccc(Cl)cc3)nc12,75%
14,CCN(CC)c1cc(C)c2cc(NC(=O)/C=C/c3ccccc3Cl)ccc2n1,76%
15,COc1ccc(C)c2sc(N3CCN(C(=O)c4ccco4)CC3)nc12,-1% (active)
16,CCCC(=O)N1CCN(c2nc3c(OC)ccc(C)c3s2)CC1,14% (active)
17,COC(=O)CNC(c1ccccc1)c1cc(Br)ccc1NC(=O)c1ccccc1 (configuration not stated),62%
18,COc1ccc(Cn2c(CO)cnc2SCc2ccc(F)cc2)cc1,-1% (active)
19,Cc1ccc2nc(N(CCCN(C)C)C(=O)c3ccc(Br)s3)sc2c1,90%
20,Cc1ccc(OCc2nc(C#N)c(NCCc3ccccc3)o2)cc1,-1% (active)
21,COc1cccc(CSc2nnc(-c3ccc(F)cc3)o2)c1,113%
